# Experimental data: PubChem BioAssay (EPA / NIEHS)
# Several values for one entry are separate records, joined by “and”; a condition that tells them apart may be missing. Equal entries are not always repeated. Results filed as inconclusive are left out. Activity calls are given as the source filed them. How the source made its calls, unless noted: active means hit-call score of the fitted dose curve at least 0.9, where 1 is the maximum; inactive means score below 0.9.
# Columns and labels:
# [1] = ATG_NFI_CIS: Attagene CIS-FACTORIAL HepG2 Assay for human Nuclear Factor I (NFI) (AID 2282989); conditions: HepG2 cis-regulatory reporter, NFI response element transcription; actives raise or lower the signal
# Summary of the method: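 Read-out: reporter mRNA via RT-PCR plus capillary electrophoresis with fluorescence detection. Transiently transfected HepG2 (endogenous TF activity on cis promoters), 24 h compound exposure; gain or loss of signal fitted against DMSO.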
# [2] = biological target: Myc proto-oncogene protein (Homo sapiens) (UniProt P01106); test: ATG_Myc_CIS: Attagene CIS-FACTORIAL HepG2 Assay for human Myelocytomatosis (Myc) Proto-Oncogene Transcription Factor (AID 2282990); conditions: HepG2, Attagene cis-reporter transcription factor activity; actives raise or lower the signal
# Sequence of Myc proto-oncogene protein (Homo sapiens) (P01106 whole entry, looked up): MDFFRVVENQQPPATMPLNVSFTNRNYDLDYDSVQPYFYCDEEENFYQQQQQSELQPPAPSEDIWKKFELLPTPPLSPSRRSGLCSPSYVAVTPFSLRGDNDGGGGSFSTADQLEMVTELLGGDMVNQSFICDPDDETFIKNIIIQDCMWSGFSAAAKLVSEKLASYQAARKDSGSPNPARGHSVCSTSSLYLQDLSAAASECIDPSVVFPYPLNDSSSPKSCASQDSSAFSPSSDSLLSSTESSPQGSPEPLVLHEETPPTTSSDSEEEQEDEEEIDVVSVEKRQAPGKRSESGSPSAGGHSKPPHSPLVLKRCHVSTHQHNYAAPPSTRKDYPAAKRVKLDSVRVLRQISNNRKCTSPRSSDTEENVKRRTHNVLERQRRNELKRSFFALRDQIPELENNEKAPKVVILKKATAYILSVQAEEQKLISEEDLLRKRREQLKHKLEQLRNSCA
# Summary of the method: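 DMSO-normalised, bidirectionally fitted reporter mRNA signal. HepG2 cells transfected with cis reporter constructs, treated 24 h; transcripts detected by RT-PCR, 6-FAM primer extension and CE.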
# [3] = ATG_NRF2_ARE_CIS: Attagene CIS-FACTORIAL HepG2 Assay for human Nuclear Factor Erythroid 2 Related Factor 2 (NFR2) response to Antioxidant Response Elements (ARE) (AID 2282992); conditions: HepG2 Attagene ARE/NRF2 reporter, transcription factor activity; actives raise or lower the signal;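 on AC50: reporter mRNA level measured by RT-PCR and capillary electrophoresis fluorescence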
# Summary of the method: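 Endogenous transcription factor activity in human liver HepG2 cells is tracked via a cis-element-driven reporter within a multiplexed set. mRNA induction is read by RT-PCR and capillary electrophoresis after 24 h, with DMSO as baseline.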
# [4] = ATG_Oct_MLP_CIS: Attagene CIS-FACTORIAL HepG2 Assay for human Octamer-Binding Transcription Factor (Oct) (AID 2282993); conditions: HepG2 Attagene cis-factorial Oct reporter, mRNA; actives raise or lower the signal
# Summary of the method: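 Read-out: reporter mRNA via RT-PCR plus capillary electrophoresis of 6-FAM-labelled fragments. Transiently transfected HepG2, 24 h exposure, endogenous TF activity on cis elements. Gain or loss of signal fitted relative to DMSO.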
# [5] = biological target: Cellular tumor antigen p53 (Homo sapiens) (UniProt P04637); test: ATG_p53_CIS: Attagene CIS-FACTORIAL HepG2 Assay for human p53 Transcription Factor (AID 2282994); conditions: HepG2 p53 cis-element reporter, Attagene mRNA; actives raise or lower the signal
# Sequence of Cellular tumor antigen p53 (Homo sapiens) (P04637 whole entry, looked up, the tested form may be a part): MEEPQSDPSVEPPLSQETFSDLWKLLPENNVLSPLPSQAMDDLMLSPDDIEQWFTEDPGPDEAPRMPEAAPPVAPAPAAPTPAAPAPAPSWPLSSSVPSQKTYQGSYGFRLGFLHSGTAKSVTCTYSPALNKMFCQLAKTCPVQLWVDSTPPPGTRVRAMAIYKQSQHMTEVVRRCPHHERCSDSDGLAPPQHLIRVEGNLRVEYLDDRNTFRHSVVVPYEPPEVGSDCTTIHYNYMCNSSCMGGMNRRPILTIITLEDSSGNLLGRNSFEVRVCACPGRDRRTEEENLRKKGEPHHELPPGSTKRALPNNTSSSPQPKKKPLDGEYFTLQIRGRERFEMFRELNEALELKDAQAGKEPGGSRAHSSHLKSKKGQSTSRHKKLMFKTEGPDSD
# Summary of the method: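 Steps: transfect HepG2 with multiplexed cis reporter constructs; dose chemicals 24 h; extract RNA, reverse-transcribe, PCR-amplify reporter sequences; FAM-label, HpaI-digest, resolve fragments by CE. Activity fitted both directions relative to DMSO.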
# [6] = biological target: human Peroxisome Proliferator-activated Receptor delta (PPARd), PPARD (gene 5467) (UniProt Q03181); test: ATG_PPARd_TRANS: Attagene TRANS-FACTORIAL HepG2 Assay for human Peroxisome Proliferator-activated Receptor delta (PPARd) (AID 2283002; active means hit-call score of the fitted dose curve at least 0.9, where 1 is the maximum)
# Sequence of human Peroxisome Proliferator-activated Receptor delta (PPARd), PPARD (gene 5467) (Q03181 whole entry, looked up, the tested form may be a part): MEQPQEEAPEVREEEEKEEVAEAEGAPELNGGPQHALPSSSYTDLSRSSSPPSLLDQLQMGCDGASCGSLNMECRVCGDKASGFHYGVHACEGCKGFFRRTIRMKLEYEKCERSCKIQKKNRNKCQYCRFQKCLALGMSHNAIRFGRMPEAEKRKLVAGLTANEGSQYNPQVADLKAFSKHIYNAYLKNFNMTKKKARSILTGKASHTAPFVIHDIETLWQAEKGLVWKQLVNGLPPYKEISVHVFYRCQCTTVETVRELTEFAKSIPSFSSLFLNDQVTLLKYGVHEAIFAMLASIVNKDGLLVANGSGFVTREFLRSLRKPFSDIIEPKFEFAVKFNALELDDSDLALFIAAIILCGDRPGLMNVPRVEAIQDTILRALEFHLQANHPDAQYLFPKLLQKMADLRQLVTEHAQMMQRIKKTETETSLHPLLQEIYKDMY
# Summary of the method: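 Measured quantity: GAL4-UAS reporter transcript induction in HepG2 after 24 h chemical dosing, with NR-Gal4 chimeras supplied by transient transfection. Detection by RT-PCR and capillary electrophoresis; upward fit against DMSO.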
# [7] = biological target: Nuclear receptor subfamily 1 group I member 2 (Homo sapiens) (UniProt O75469); test: ATG_PXR_TRANS: Attagene TRANS-FACTORIAL HepG2 Assay for human Pregnane X Receptor (PXR) (AID 2283008; active means hit-call score of the fitted dose curve at least 0.9, where 1 is the maximum)
# Sequence of Nuclear receptor subfamily 1 group I member 2 (Homo sapiens) (O75469 whole entry, looked up, the tested form may be a part): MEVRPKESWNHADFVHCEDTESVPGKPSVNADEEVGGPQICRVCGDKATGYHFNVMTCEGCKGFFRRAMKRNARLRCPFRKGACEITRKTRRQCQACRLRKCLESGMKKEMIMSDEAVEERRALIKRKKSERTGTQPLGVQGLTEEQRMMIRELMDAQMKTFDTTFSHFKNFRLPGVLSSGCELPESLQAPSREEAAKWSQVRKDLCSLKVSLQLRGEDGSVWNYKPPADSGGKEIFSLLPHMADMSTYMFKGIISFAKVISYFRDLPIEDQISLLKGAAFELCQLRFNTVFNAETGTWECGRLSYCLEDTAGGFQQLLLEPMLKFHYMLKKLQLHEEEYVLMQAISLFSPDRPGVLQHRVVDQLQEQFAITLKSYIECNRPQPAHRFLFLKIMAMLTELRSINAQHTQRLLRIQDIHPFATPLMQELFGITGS
# Summary of the method: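 HepG2 transfected (FuGene 6) with GAL4-UAS reporter units + PXR-Gal4 chimera; dosed 24 h. Total RNA → oligo(dT) RT → PCR → 6-FAM primer extension → HpaI cut → CE. Gain-of-signal vs DMSO.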
# [8] = biological target: human RAR-related Orphan Receptor beta (RORb), RORB (gene 6096) (UniProt Q92753); test: ATG_RORb_TRANS: Attagene TRANS-FACTORIAL HepG2 Assay for human RAR-related Orphan Receptor beta (RORb) (AID 2283010; active means hit-call score of the fitted dose curve at least 0.9, where 1 is the maximum)
# Sequence of human RAR-related Orphan Receptor beta (RORb), RORB (gene 6096) (Q92753 whole entry, looked up, the tested form may be a part): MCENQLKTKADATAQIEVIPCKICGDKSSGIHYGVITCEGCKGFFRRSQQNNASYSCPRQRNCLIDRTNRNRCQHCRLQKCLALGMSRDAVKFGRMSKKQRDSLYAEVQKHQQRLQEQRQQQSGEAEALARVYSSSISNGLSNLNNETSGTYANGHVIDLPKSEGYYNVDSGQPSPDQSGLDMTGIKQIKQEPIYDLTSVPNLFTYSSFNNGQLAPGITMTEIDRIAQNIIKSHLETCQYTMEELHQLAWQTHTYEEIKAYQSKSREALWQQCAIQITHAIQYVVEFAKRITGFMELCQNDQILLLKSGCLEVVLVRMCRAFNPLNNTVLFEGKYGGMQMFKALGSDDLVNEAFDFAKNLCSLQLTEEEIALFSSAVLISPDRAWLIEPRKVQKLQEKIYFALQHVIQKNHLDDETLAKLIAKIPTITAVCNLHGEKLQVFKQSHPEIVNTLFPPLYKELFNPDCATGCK
# Summary of the method: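 HepG2, transient MRTU transfection (GAL4-UAS reporters, exogenous NR-Gal4 chimeras); 24 h compound exposure; total RNA → RT-PCR → 6-FAM primer extension → HpaI digest → CE fluorescence. Positive direction vs DMSO baseline.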
# [9] = BSK_3C_uPAR: BioMAP Diversity Plus: 3C Assay for Urokinase-type plasminogen activator receptor (uPAR) Biomarker Activity (AID 2282998); conditions: BioMAP 3C HUVEC, uPAR biomarker ELISA; actives raise or lower the signal
# Summary of the method: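 HUVEC primary cells; 24 h post-dose; uPAR by ELISA; gain or loss of signal fitted bidirectionally vs DMSO baseline.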
# [10] = BSK_3C_VCAM1: BioMAP Diversity Plus: 3C Assay for Vascular cell adhesion molecule 1 (VCAM1) Biomarker Activity (AID 2282999); conditions: BioMAP 3C HUVEC, VCAM1 ELISA, cytokine-stimulated; actives raise or lower the signal
# Summary of the method: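 Vascular primary endothelium (human umbilical vein) was exposed to chemicals and assayed 24 h later. VCAM-1 levels came from ELISA, with DMSO serving as baseline for bidirectional fitting.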
# [11] = BSK_4H_Eotaxin3: BioMAP Diversity Plus: 4H Assay for Eotaxin 3 Biomarker Activity (AID 2283000); conditions: primary human endothelial cells (HUVEC); actives raise or lower the signal;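 further: CCL26 protein level quantified by ELISA in parallel with SRB cytotoxicity check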
# Summary of the method: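 Readout is Eotaxin-3 (CCL26) level by ELISA in primary human umbilical vein endothelial cells harvested 24 h after chemical exposure; activity fitted in both directions against DMSO control.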
# [12] = read-out: Intercellular Adhesion Molecule 1 (ICAM1), ICAM1 (gene 3383); test: BSK_3C_ICAM1: BioMAP Diversity Plus: 3C Assay for Intercellular Adhesion Molecule 1 (ICAM1) Biomarker Activity (AID 2283003); conditions: primary human endothelial cells (HUVEC); actives raise or lower the signal
# Summary of the method: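 ELISA read-out of ICAM-1; HUVEC (primary human), 3C system, 24 h post-dosing; bidirectional fit vs DMSO baseline.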
# [13] = BSK_3C_Proliferation: Cell Proliferation Assessment in the BioMAP Diversity Plus: 3C Assay (AID 2283006); conditions: primary human endothelial cells (HUVEC);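 on AC50: potency may reflect either rise or fall in cell number versus DMSO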
# Summary of the method: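 HUVEC, sub-confluent; 48 h chemical exposure; 10% TCA fix, 0.1% SRB stain, A560 total protein. Gain or loss of signal fitted both directions vs DMSO control.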
# [14] = biological target: Peroxisome proliferator-activated receptor gamma (Homo sapiens) (UniProt P37231); test: ATG_PPARg_TRANS: Attagene TRANS-FACTORIAL HepG2 Assay for human Peroxisome Proliferator-activated Receptor-gamma (PPARg) (AID 2283007; active means hit-call score of the fitted dose curve at least 0.9, where 1 is the maximum)
# Sequence of Peroxisome proliferator-activated receptor gamma (Homo sapiens) (P37231 whole entry, looked up): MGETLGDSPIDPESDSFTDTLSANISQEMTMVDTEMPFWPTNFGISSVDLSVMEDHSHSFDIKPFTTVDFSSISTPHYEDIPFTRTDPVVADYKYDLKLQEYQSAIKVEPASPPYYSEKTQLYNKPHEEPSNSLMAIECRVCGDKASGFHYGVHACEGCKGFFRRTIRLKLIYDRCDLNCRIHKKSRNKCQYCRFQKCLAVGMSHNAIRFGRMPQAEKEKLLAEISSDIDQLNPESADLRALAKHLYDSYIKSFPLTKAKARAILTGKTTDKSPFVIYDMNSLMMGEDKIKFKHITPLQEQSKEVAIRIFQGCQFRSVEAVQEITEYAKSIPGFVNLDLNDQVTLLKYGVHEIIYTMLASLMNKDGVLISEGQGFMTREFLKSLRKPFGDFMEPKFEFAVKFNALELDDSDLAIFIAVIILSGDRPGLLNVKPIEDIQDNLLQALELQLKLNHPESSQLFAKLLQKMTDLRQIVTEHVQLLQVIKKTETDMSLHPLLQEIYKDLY
# Summary of the method: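 Multiplexed reporter transcription units in HepG2, 24 h dosing, reporter transcripts quantified by fluorescent RT-PCR and capillary electrophoresis. Increase over DMSO scored.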
# [15] = biological target: human Peroxisome Proliferator-activated Receptor alpha (PPARa), PPARA (gene 5465) (UniProt Q07869); test: ATG_PPARa_TRANS: Attagene TRANS-FACTORIAL HepG2 Assay for human Peroxisome Proliferator-activated Receptor alpha (PPARa) (AID 2283001; active means hit-call score of the fitted dose curve at least 0.9, where 1 is the maximum)
# Sequence of human Peroxisome Proliferator-activated Receptor alpha (PPARa), PPARA (gene 5465) (Q07869 whole entry, looked up, the tested form may be a part): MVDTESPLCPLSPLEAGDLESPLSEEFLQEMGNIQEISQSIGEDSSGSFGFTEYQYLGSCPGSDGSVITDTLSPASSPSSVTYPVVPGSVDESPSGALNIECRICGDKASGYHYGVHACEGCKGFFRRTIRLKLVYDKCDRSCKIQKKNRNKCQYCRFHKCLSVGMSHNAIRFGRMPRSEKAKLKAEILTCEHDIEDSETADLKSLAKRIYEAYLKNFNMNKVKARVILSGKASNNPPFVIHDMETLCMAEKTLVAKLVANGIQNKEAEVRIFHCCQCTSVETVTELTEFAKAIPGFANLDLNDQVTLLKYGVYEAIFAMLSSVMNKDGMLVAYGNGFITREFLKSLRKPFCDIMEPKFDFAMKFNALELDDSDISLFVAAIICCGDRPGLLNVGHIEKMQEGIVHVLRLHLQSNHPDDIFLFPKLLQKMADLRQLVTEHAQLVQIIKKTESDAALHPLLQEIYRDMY
# Summary of the method: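 Exposure: 24 h, transiently transfected HepG2 cells. Endpoint: GAL4-UAS reporter mRNA, RT-PCR with capillary electrophoresis fluorescence. Baseline: DMSO; increases fitted.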
Compound,outcome [1],outcome [2],outcome [3],outcome [4],outcome [5],outcome [6],outcome [7],outcome [8],AC50 [3],outcome [9],outcome [10],outcome [11],outcome [12],AC50 [13],outcome [14],AC50 [7],outcome [15],outcome [13]
O=Cc1ccc(F)cc1,inactive,inactive,inactive,inactive,inactive,inactive,inactive,inactive,–,–,–,–,–,–,–,–,–,–
CC(=O)[C@H]1CC[C@H]2[C@@H]3CC=C4C[C@@H](O)CC[C@]4(C)[C@H]3CC[C@]12C,inactive,inactive,–,inactive,inactive,inactive,–,–,16.5 µM (active),inactive,inactive,inactive,inactive,7.47 µM (active) and 6.54 µM (active),inactive,4.3 µM (active),–,–
OC[C@H]1O[C@H](O[C@]2(CCl)O[C@H](CCl)[C@@H](O)[C@@H]2O)[C@H](O)[C@@H](O)[C@H]1Cl,inactive,inactive,inactive,inactive,inactive,–,inactive,–,–,inactive,inactive,inactive,inactive,–,–,–,inactive,inactive
CCOc1ccccc1OCC,inactive,inactive,inactive,inactive,inactive,inactive,inactive,–,–,–,–,–,–,–,inactive,–,–,–
OCCCCCO,inactive,inactive,inactive,inactive,inactive,inactive,inactive,–,–,–,–,–,–,–,inactive,–,–,–
CC(C)=CCCC(C)CC=O (stereo unspecified),inactive,inactive,inactive,inactive,inactive,–,inactive,inactive,–,–,–,–,–,–,inactive,–,inactive,–
CC(=O)OCc1ccc2c(c1)OCO2,inactive,inactive,inactive,inactive,inactive,–,inactive,inactive,–,–,–,–,–,–,–,–,inactive,–
CO[Si](C)(OC)c1ccccc1,inactive,inactive,–,inactive,inactive,inactive,–,–,16.2 µM (active),–,–,–,–,–,inactive,2.73 µM (active),–,–
CC1(C)[C@H](C(=O)OCc2cccc(Oc3ccccc3)c2)[C@@H]1C=C(Cl)Cl,inactive,inactive,inactive,inactive,inactive,inactive,inactive,–,–,–,–,–,–,–,–,–,–,–
